From PubChem BioAssay AID686978 (National Center for Advancing Translational Sciences (NCATS), 2013) come the findings set out here.

Molecules are shown by their SMILES. The whole screen tested about 420,000 compounds, of which about 64,000 (15%) were called active. Inconclusive results (about 27%) are left out. Only a sample is shown. Values without a mark were called inactive. Calls follow the shape of the dose curve; as a rule, active = well fitted inhibition curve with a large enough effect; inconclusive = small, poorly fitted or top-dose-only effect; inactive = flat fitted curve, though single readings scatter.
% is scaled to controls: 0 for no effect and ±100 for the full control effect; potency is read from the fitted curve at half-maximal effect.

The nature of this experiment: qHTS for Inhibitors of human tyrosyl-DNA phosphodiesterase 1 (TDP1): qHTS in cells in absence of CPT. Also: nearly all actives have a fitted effect of over 55% in size. As to conditions: DT40 Tdp1-/- hTDP1 cells, no CPT, ATP luminescence, 48 h; activity change, negative = growth inhibition: at 46.2 µM (top of the series). Put shortly: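 Stably hTDP1-transfected Tdp1-null chicken DT40 cells were treated with library compounds minus camptothecin and grown for at least 48 hr at 37 °C, after which cellular ATP was quantified by luminescence.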
In general terms: qHTS replaces the single test concentration by a dilution series.
As to `c1ccc(CCn2nnnc2CN2CCN(C3CCCC3)CC2)cc1`, the “activity change, negative = growth inhibition” value is -3.23%.
Same read-out and setting: the value for `CN(C)C(=O)c1ccc(NC(=O)c2ccccc2-c2ccccc2)cc1` was 5.43%; that for `COc1ccc(-c2nc3cnc(OC)nc3n(Cc3ccc(F)cc3)c2=O)cc1` was -15%.
For the compound `Cc1cc(O)c(C(c2ccccc2)N2CCN(c3ccccc3F)CC2)c(=O)n1Cc1ccco1` (stereo unspecified), the “activity change, negative = growth inhibition” value was 1.79%.
On the same count and under the same terms, the value for `COC(=O)c1cc(Oc2ccc(S(=O)(=O)N3CCOCC3)cc2[N+](=O)[O-])cc(C(=O)OC)c1` was -27.7%.
As for `Cn1c(C(=O)O)ccc1S(=O)(=O)N(Cc1ccccc1)Cc1ccccc1`, the “activity change, negative = growth inhibition” value is 1.26%.
On the same count and under the same terms, the value for `COc1ccc(C)cc1S(=O)(=O)N1CCN(S(=O)(=O)c2cc(C(=O)O)ccc2C)CC1` was 4.86%; that for `COc1ccc(OC)c(C(=O)NC(CC(N)=O)c2ccc(N3CCC(N4CCCCC4)CC3)c([N+](=O)[O-])c2)c1` (stereo unspecified) was -0.645%; that for `Cc1nnc2sc(-c3ccco3)nn12` was 3.77%.
For `O=C(/C=C/c1ccc(Cl)cc1)N1CCN(c2ccccc2[N+](=O)[O-])CC1`, the “activity change, negative = growth inhibition” value is -28.2%.
The same measure, in the same setting: the same measure for `N#Cc1ccc(CN2CCN(CC(=O)Nc3ccccc3C(=O)NC3CC3)CC2)cc1`: 0.152%; for `COc1ccccc1Oc1ccc(N2CC(C(=O)OCC(=O)c3ccc(F)cc3)CC2=O)cc1` (stereo unspecified): -21.1%.
Same read-out and setting: the same measure for `CS(=O)(=O)c1ccc(-c2nnc(NC(=O)c3ccc4c(c3)OCCO4)o2)cc1`: -19.6%.
Turning to `Cc1nnc(CN(C)Cc2cn[nH]c2-c2ccc(-c3ccccc3)cc2)o1`, the “activity change, negative = growth inhibition” value was -6.06%.
On the same count and under the same terms, the value for `CN1CCN(c2ccc(S(=O)(=O)N3CCCCC3)cc2NC(=O)Cc2ccccc2F)CC1` was -28.7%; that for `O=C(O)CSc1nccn1-c1cccc(Cl)c1` was -24.7%; that for `CN1CCN(S(=O)(=O)c2cccc(C(=O)Nc3cccc(S(N)(=O)=O)c3)c2)CC1` was -0.704%.
With `Nc1nonc1-c1nc2ccccc2n1Cc1ccc(F)cc1`, the Potency was 20.6 µM (active).
As to `CCOC(=O)Cn1c(SC)nc2sc3c(c2c1=O)CC(C)(C)OC3`, the Potency was 14.6 µM (active).
On to `COc1ccc(C(=O)Nc2ccc3c(c2)OCO3)cc1OC`, for which the “activity change, negative = growth inhibition” value is -25.8%.
Turning to `COc1ccc(CNCCCNCc2ccc(OC)c(OC)c2)cc1OC`, the “activity change, negative = growth inhibition” value was -14.4%.
Still for that read-out and setting: the value for `CSc1ncccc1C(=O)N1CCCC(CCC(=O)NCc2ccccc2F)C1` (stereo unspecified) was 1.92%.
`Clc1ccc(CN2CCCCCC2)cc1Cl`: the “activity change, negative = growth inhibition” value was 7.19%.
Still for that read-out and setting: the value for `Nc1nnn(CC(=O)N/N=C/c2ccc(O)cc2)n1` was 1.74%.
Take `Cc1ccc(CCn2c3c(c4ccccc42)CN(C)CC3)cn1`: the “activity change, negative = growth inhibition” value was -10.9%.
For `Cc1cc(C)nc(NS(=O)(=O)c2ccc(NC(=O)c3cc(=O)c4ccc(C)c(C)c4o3)cc2)n1`, the “activity change, negative = growth inhibition” value was -12.7%.
On the same count and under the same terms, the same measure for `Cc1nc(SCC(=O)Nc2ccc(C(=O)O)cc2)n[nH]1`: -3.23%; for `COc1cc(CN2CCC(n3nccc3NC(=O)CCCc3ccccc3)CC2)ccc1O`: 1.27%.
Still for that read-out and setting: the value for `Nc1ncnc2c1cnn2C1CC(O)C(CO)O1` (stereo unspecified) was 3.22%; that for `C[C@H](NC(=O)C1CC(=O)N(c2ccc3c(c2)OCO3)C1)C(=O)NCc1ccco1` (stereo partly specified) was 5.08%.
The same measure, in the same setting: the value for `CCN(CC(=O)NCCc1ccccc1)S(=O)(=O)c1ccc(C)cc1` was -8.2%.
For `COc1cccc(-c2nc3nc(C)cc(C)n3c2NC2CCCCC2)c1`, the Potency was 20.6 µM (active).
For `Cc1ccc(/C=N/NC(=O)COc2ccccc2-c2ccccc2)cc1`, the Potency is 0.184 µM (active).
For the compound `CC(=O)Nc1ccc(S(=O)(=O)N(C)c2ccc(OCC(=O)OCC(=O)N3CCCCC3)cc2)cc1`, the “activity change, negative = growth inhibition” value is 2.05%.
Still for that read-out and setting: the same measure for `CCS(=O)(=O)N1CCC(N2CCN(c3ccccc3)CC2)CC1`: -2.72%.
For the compound `COc1ccc(N2C(=O)C3CCCN3C2c2cccs2)cc1` (stereo unspecified), the “activity change, negative = growth inhibition” value was -5.08%.
`Cc1cc(C)cc(Oc2nc3c(C)cccn3c(=O)c2/C=C(\C#N)C(=O)NC2CCS(=O)(=O)C2)c1` (stereo unspecified): the Potency is 13 µM (active).
With `CCC(C(=O)NCc1ccccc1)n1c(Cc2cc(F)cc(F)c2)nc2ccccc21` (stereo unspecified), the Potency was 16.4 µM (active).
`COC(=O)c1cc(NC(=O)c2nn(C)c(=O)c3ccccc23)cc(C(=O)OC)c1`: the Potency was 6.51 µM (active).
The same measure, in the same setting: the same measure for `COc1ccc(Nc2nc(NCc3ccco3)nc(N/N=C/c3ccccc3Cl)n2)cc1`: 23.1 µM (active).
As for `Cc1cccc(CSc2nnc(Cn3c(=O)sc4ccccc43)n2C)c1`, the “activity change, negative = growth inhibition” value was -24.2%.
As to `CCOc1cc(CO)ccc1OCC(=O)N1CCCCC1`, the “activity change, negative = growth inhibition” value is 3.17%.
As to `CCCCC(=O)Nc1ccc2c(c1)OCCO2`, the “activity change, negative = growth inhibition” value is -9.43%.
`CCCC(=O)Nc1cccc(NC(=S)NC(=O)C(C)Oc2ccc(Cl)cc2Cl)c1` (stereo unspecified): the “activity change, negative = growth inhibition” value is -24.7%.
On the same count and under the same terms, the value for `CCOC(=O)C1CCCN(C(=O)c2cccc3ccccc23)CC1` (stereo unspecified) was -29.7%.
For `O=C(NCCc1ccccc1)c1ccc2c(c1)N(Cc1ccc(F)cc1)C(=O)c1ccccc1S2(=O)=O`, the Potency is 13 µM (active).
On the same count and under the same terms, the same measure for `CCOC(=O)c1cccc(NS(=O)(=O)c2cc(-c3cnc(C)o3)ccc2OC)c1`: 6.51 µM (active); for `CCCOc1ccc(-c2cccc(NS(=O)(=O)c3ccccc3)c2)nn1`: 23.1 µM (active).
As for `CC(=O)CC(CC(=O)NC1CCCCC1)c1ccccc1` (stereo unspecified), the “activity change, negative = growth inhibition” value is -5.74%.
On the same count and under the same terms, the value for `O=C(O)C(CCc1ccccn1)c1ccccc1` (stereo unspecified) was -12.4%.
On the same count and under the same terms, the value for `CCCn1nc2cc(C(=O)NCc3ccccc3)ccc2c1OCC` was 7.81%.
